10 compounds from PubChem BioAssay (NCI) can be followed below.

The panel holds about 83,000 compounds, 20% with a hit somewhere; the sample as a whole holds those more often.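 Cells were grown in 96-well plates and exposed to the test compound at a single concentration for 48 hours; results are reported as percent growth, with values below 10 considered active.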 Values without a mark were called inactive. Calls of active or inactive are those of the source.

Assay in all cases: NCI-60 one-dose screen, 48 h (100 = growth as untreated, 0 = no growth, -100 = all killed)
The test system of one assay is NCI-H522 lung. The settings on record: 10 µM unless noted.
A further assay has as its system A549/ATCC NSCLC. The settings on record: 10 µM unless noted.
In another assay the test system is COLO 205 colon. To be noted: 10 µM.
The next assay relates to SNB-75 CNS. To be noted: 10 µM unless noted.
Another assay deals with PC-3 prostate. The settings on record: 10 µM unless noted.
The subject of another assay is SK-MEL-5 melanoma. To be noted: 10 µM unless noted.
For a further assay, the system named is SK-MEL-28 melanoma. To be noted: 10 µM unless noted.
In another assay the test system is CAKI-1 renal. The settings on record: 10 µM unless noted.
The subject of a further assay is CCRF-CEM leukemia. The settings on record: 10 µM unless noted.
The next assay has as its system SR leukemia. The settings on record: 10 µM.
The subject of another assay is RPMI-8226 leukemia. To be noted: 10 µM unless noted.
In another assay the test system is OVCAR-5 ovarian. The settings on record: 10 µM unless noted.
The next assay has as its system IGROV1 ovarian. The settings on record: 10 µM.
The test system of the next assay is HS 578T breast. The settings on record: 10 µM unless noted.
The subject of another assay is MCF7 breast. The settings on record: 10 µM unless noted.
A further assay has as its system HT29 colon. The settings on record: 10 µM unless noted.
The test system of another assay is EKVX NSCLC. To be noted: 10 µM unless noted.
Another assay concerns OVCAR-3 ovarian. The settings on record: 10 µM unless noted.

With `CNC(C)Cc1ccccc1` (centres undefined) (tested in a mixture with another compound), the growth in the assay on NCI-H522 lung is 82.4%; in the assay on A549/ATCC NSCLC it was 92.3%; in the assay on COLO 205 colon it was 102%; in the assay on SNB-75 CNS, 100%; in the assay on PC-3 prostate, 92.8%; with SK-MEL-5 melanoma, 99.6%. In addition, the growth with SK-MEL-28 melanoma was 105%; with CAKI-1 renal, 102%; with CCRF-CEM leukemia it was 105%; with SR leukemia it was 108%; with RPMI-8226 leukemia, 90.4%; in the assay on OVCAR-5 ovarian, 88.1%. The growth is 101% in the assay with IGROV1 ovarian, 106% with HS 578T breast and 97.3% in the assay on MCF7 breast.
For `Fc1ccc(C2=NN(c3ccccc3)C(c3sc(N(CCCl)CCCl)nc3Cl)C2)cc1` (centres undefined), the growth with NCI-H522 lung was 64.2%; with A549/ATCC NSCLC, 86.3%; in the assay on COLO 205 colon, 88.6%; in the assay on HT29 colon, 81.2%; in the assay on SNB-75 CNS, 68.7%; with PC-3 prostate, 68.2%. Besides, the growth was 83.2% in the assay on SK-MEL-5 melanoma; 111% in the assay with SK-MEL-28 melanoma; 84% in the assay on EKVX NSCLC; 62.2% in the assay with CAKI-1 renal; 83% with SR leukemia; 91.5% with OVCAR-5 ovarian. The growth in the assay on IGROV1 ovarian was 82.7%; in the assay on OVCAR-3 ovarian it was 91.7%; with HS 578T breast, 74.5%; with MCF7 breast, 72.2%.
As to `ClCCN(CCCl)c1nc(Cl)c(C2CC(c3ccc(Cl)cc3)=NN2c2cc(Cl)cc(Cl)c2)s1` (centres undefined), the growth in the assay on NCI-H522 lung is 80%; with A549/ATCC NSCLC, 97.7%; in the assay on COLO 205 colon, 105%; in the assay with HT29 colon, 94.4%; in the assay with SNB-75 CNS, 97.7%; in the assay with SK-MEL-28 melanoma, 121%. Besides, the growth in the assay on EKVX NSCLC is 102%; with CCRF-CEM leukemia it was 99.7%; with SR leukemia, 93.1%; in the assay on OVCAR-5 ovarian, 108%; in the assay with IGROV1 ovarian, 102%; in the assay with OVCAR-3 ovarian it was 108%. Further, the figures for the growth with HS 578T breast and with MCF7 breast were 89.7% and 95.1%, respectively.
Regarding `O=C1NC(=O)C(Cc2ccccc2)(Cc2ccccc2)C(=O)N1`, the growth is 97.8% in the assay with NCI-H522 lung; 104% in the assay on A549/ATCC NSCLC; 125% in the assay with COLO 205 colon; 104% in the assay with HT29 colon; 89.3% with SNB-75 CNS; 105% in the assay on PC-3 prostate. The growth in the assay with SK-MEL-5 melanoma was 109%; in the assay with SK-MEL-28 melanoma it was 97.9%; in the assay with EKVX NSCLC, 109%; in the assay on CAKI-1 renal, 114%; in the assay with CCRF-CEM leukemia, 101%; in the assay on SR leukemia, 99.6%. Moreover, the growth in the assay on OVCAR-5 ovarian is 110%; in the assay on IGROV1 ovarian it was 114%; with OVCAR-3 ovarian, 119%; in the assay on HS 578T breast it was 109%; in the assay on MCF7 breast, 94.8%.
Turning to `COc1cc(/C=C\c2cc(OC)c(OC)c(OC)c2)cc(N/C=C\C(=O)c2ccc(OC(F)(F)F)cc2)c1OC`, the growth is -54.8% (active) in the assay with NCI-H522 lung; 19.4% in the assay with A549/ATCC NSCLC; 3.12% (active) in the assay with COLO 205 colon; -36.6% (active) with HT29 colon; 42.6% with PC-3 prostate; 27.6% in the assay on SK-MEL-5 melanoma. For the same compound, the growth in the assay on SK-MEL-28 melanoma was 62.2%; with CAKI-1 renal it was 45.5%; with CCRF-CEM leukemia it was 8.99% (active); in the assay with SR leukemia, 4.84% (active); in the assay on OVCAR-5 ovarian, 44.2%; in the assay with IGROV1 ovarian, 48.3%. Besides, the growth is -8.54% (active) in the assay with OVCAR-3 ovarian, 29.4% in the assay with HS 578T breast and 17.2% in the assay with MCF7 breast.
In the case of `CCCCCCCC(=O)OCC/C=C/C1OC1C1OC(=O)/C=C\C=C\c2nc(oc2C)/C=C(/C)CCC2OC2C1OC(=O)NC(C)=O` (centres undefined), the growth with NCI-H522 lung was -80.3% (active); in the assay with A549/ATCC NSCLC, 5.19% (active); in the assay with COLO 205 colon, -90.3% (active); in the assay on HT29 colon, 4.62% (active); with SNB-75 CNS, -35.8% (active); in the assay with PC-3 prostate it was -3.27% (active). The growth is -15.3% (active) in the assay with SK-MEL-28 melanoma; -5.8% (active) in the assay with EKVX NSCLC; -6.91% (active) with CAKI-1 renal; -22% (active) in the assay with OVCAR-5 ovarian; -10.2% (active) in the assay with IGROV1 ovarian; 5.74% (active) with OVCAR-3 ovarian. Moreover, the growth with HS 578T breast was -1.2% (active); in the assay on MCF7 breast, -39.3% (active).
On to `CC1(C)CC2(CC(C)(C)c3cc(O)c(O)cc32)c2cc(O)c(O)cc21`, for which the growth was 37.4% in the assay on NCI-H522 lung; 97.2% in the assay on A549/ATCC NSCLC; 102% in the assay with COLO 205 colon; 90.9% in the assay with PC-3 prostate; 92.5% with SK-MEL-5 melanoma; 97% with SK-MEL-28 melanoma. Moreover, the growth with EKVX NSCLC is 95.1%; in the assay on CAKI-1 renal it was 92.3%; in the assay with SR leukemia, 70.3%; in the assay with RPMI-8226 leukemia, 103%; with OVCAR-5 ovarian, 93%; with IGROV1 ovarian it was 98.4%. Besides, the figures for the growth in the assay on OVCAR-3 ovarian and with HS 578T breast were 88.9% and 89.2%, respectively.
On to `CCC1([N+](=O)[O-])COP(=O)(NCc2cccnc2)OC1` (centres undefined), for which the growth in the assay with NCI-H522 lung is 109%; in the assay on A549/ATCC NSCLC it was 102%; in the assay on COLO 205 colon, 119%; in the assay on HT29 colon, 116%; in the assay with SNB-75 CNS, 104%; in the assay with PC-3 prostate it was 106%. For the same compound, the growth in the assay on SK-MEL-5 melanoma was 107%; with SK-MEL-28 melanoma, 113%; in the assay on EKVX NSCLC it was 106%; in the assay on CAKI-1 renal, 103%; in the assay on CCRF-CEM leukemia it was 101%; in the assay with SR leukemia, 105%. Besides, the growth in the assay with OVCAR-5 ovarian was 99.7%; in the assay with IGROV1 ovarian, 118%; in the assay on OVCAR-3 ovarian, 113%; in the assay on HS 578T breast, 107%; in the assay with MCF7 breast it was 115%.
Consider `CC[C@H](C)[C@H](NC(=O)Nc1ccccc1)C(=O)N(C)[C@H](C[C@@H](OC(C)=O)c1nc(C(=O)N[C@@H](Cc2ccccc2)C[C@H](C)C(=O)OC)cs1)C(C)C`, for which the growth with NCI-H522 lung is -44.6% (active); in the assay with A549/ATCC NSCLC, 23.5%; in the assay on COLO 205 colon, -51.8% (active); in the assay with HT29 colon, -23.1% (active); with SNB-75 CNS, 5.16% (active); in the assay on SK-MEL-5 melanoma, -70.3% (active). Also, the growth was 52.1% in the assay with SK-MEL-28 melanoma; 33.2% in the assay on EKVX NSCLC; 11.2% in the assay on SR leukemia; 8.45% (active) in the assay with RPMI-8226 leukemia; 28.9% in the assay with OVCAR-5 ovarian; 22.2% with IGROV1 ovarian. Also, the growth in the assay with MCF7 breast was 12.4%.
Consider `CC1(C)N=C(N)N=C(N)N1c1ccc(CCCCc2ccc(Cl)cc2S(=O)(=O)F)c(Cl)c1`, for which the growth is 3.95% (active) in the assay with NCI-H522 lung; 9.77% (active) in the assay on A549/ATCC NSCLC; 15.9% in the assay on COLO 205 colon; 11.4% in the assay with HT29 colon; 51.9% in the assay with SNB-75 CNS; 21.3% in the assay with PC-3 prostate. Moreover, the growth was 19.5% with SK-MEL-5 melanoma; 37.8% with SK-MEL-28 melanoma; 20.6% with CAKI-1 renal; 13.1% in the assay on CCRF-CEM leukemia; 17.8% in the assay with RPMI-8226 leukemia; 31.4% with OVCAR-5 ovarian. For the same compound, the growth in the assay with OVCAR-3 ovarian was 25.2%; with MCF7 breast, 13.3%.
